Data published in PubChem BioAssay (NCATS).
Records with an inconclusive call do not appear. The source made the active and inactive calls. Unless noted, the call rests on the fitted dose curve; in most records, active means well fitted curve in the direction sought with a large enough effect; inconclusive means small, poorly fitted or top-dose-only effect, or another doubt; inactive means no such curve, though single readings can be large; an effect the other way counts as inactive or inconclusive.

Tests used:
[1] = qHTS Assay for Identification of Small Molecule Agonists for NFkB Signaling Pathway. (AID 624478);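 further: compounds tested together with TNF alpha at its EC50 of 10 pM; 0% is about no effect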
Method in brief: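 Assay medium contained 0.5% FBS and 10 mM HEPES pH 7.3. Compounds were added together with TNF alpha (10 pM final), incubated 5 h at 37 C, and the beta-lactamase signal was measured fluorometrically.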

[2] = Cell Proliferation Assay against the TMD8 Cell Line (AID 651645); settings: TMD8 DLBCL cell line proliferation/viability; at 46.1 µM (top of the series);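 further: cells exposed to compound for 48 h before reading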
Method in brief: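 Viability by CellTiter-Glo after 48 h compound exposure of 500 log-phase TMD8 cells per well (RPMI, 5% FBS). Percent activity scaled between DMSO (100%) and 9.2 uM final bortezomib (0%).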

[3] = Cell Proliferation Assay against the HBL1 Cell Line (AID 651646); settings: HBL1 DLBCL cells; at 46.1 µM (top of the series);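 further: cells exposed to compound for 48 h before reading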
Method in brief: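 After a 48 h incubation of 500 HBL1 cells/well in phenol red-free RPMI plus 5% FBS, relative luciferase units from CellTiter-Glo gave percent activity against DMSO and 9.2 uM bortezomib (final) controls.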

[4] = qHTS for small molecule inhibitors of Yes1 kinase: Counter Assay (AID 686950);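 further: no kinase present so only ADP-Glo detection of a fixed ADP amount is tested; luminescence from ADP-Glo reporting ADP in a fixed ATP and ADP mixture; 0% = DMSO wells with ATP plus ADP and -100% = ATP-only wells without ADP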
Method in brief: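 Measuring interference with ADP-Glo, the assay ran 60 min at room temperature on an ATP/ADP mix lacking enzyme. Values were normalized to ATP-plus-ADP (maximum) and ATP-only (minimum) DMSO controls.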

[5] = Cell Proliferation Assay against the TMD8 Cell Line (Caspase readout at 8 hrs) (AID 651713); further: potency means the concentration at half of the fitted maximal effect
Method in brief: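 Luminescent caspase 3/7 assay; TMD8 cells, 8 h treatment at 37C, 5% CO2. Normalisation: DMSO 0%, 9.2 uM bortezomib 100%.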

[6] = biological target: Tyrosine-protein kinase Yes (Homo sapiens) (UniProt P07947); assay: qHTS for small molecule inhibitors of Yes1 kinase: Primary Screen (AID 686947); further: nearly all actives have a fitted effect of over 60% in size; further: potency means the concentration at half of the fitted maximal effect
Sequence of Tyrosine-protein kinase Yes (Homo sapiens) (P07947 whole entry, looked up): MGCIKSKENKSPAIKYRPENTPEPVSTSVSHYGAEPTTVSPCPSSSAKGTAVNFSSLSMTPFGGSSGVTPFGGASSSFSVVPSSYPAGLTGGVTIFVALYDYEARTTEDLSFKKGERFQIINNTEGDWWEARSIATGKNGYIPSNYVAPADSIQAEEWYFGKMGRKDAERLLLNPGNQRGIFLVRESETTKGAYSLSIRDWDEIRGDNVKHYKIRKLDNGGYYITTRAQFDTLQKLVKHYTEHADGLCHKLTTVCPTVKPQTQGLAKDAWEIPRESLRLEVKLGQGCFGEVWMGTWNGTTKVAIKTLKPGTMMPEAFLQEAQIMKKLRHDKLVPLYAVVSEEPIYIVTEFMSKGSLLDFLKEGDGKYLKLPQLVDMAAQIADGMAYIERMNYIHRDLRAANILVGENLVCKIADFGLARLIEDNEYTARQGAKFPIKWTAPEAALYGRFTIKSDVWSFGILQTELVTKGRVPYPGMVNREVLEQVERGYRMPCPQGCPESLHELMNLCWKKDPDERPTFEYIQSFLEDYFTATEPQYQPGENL
Method in brief: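 In this qHTS format, inhibition is expressed relative to DMSO controls with enzyme (maximum) and without enzyme (minimum). The 60 min room-temperature reaction uses 0.1 mM ATP, with ADP detected by luminescence.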

[7] = qHTS Assay for Identification of Small Molecule Antagonists for NFkB Signaling Pathway. (AID 624479; calls by dose curve;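 further: pathway stimulated with TNF alpha; potency means the concentration at half of the fitted maximal effect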)
[8] = qHTS assay for small molecule agonists of the antioxidant response element (ARE) signaling pathway (AID 651741; active means well fitted activation curve with a large enough effect in the signal ratio; the % refers to the signal ratio; further: potency means the concentration at half of the fitted maximal effect); settings: HepG2 ARE-bla reporter, beta-lactamase FRET ratio, 16 h
Method in brief: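 Beta-lactamase reporter expression driven by the antioxidant response element in HepG2 cells was detected by fluorescence with LiveBLAzer B/G FRET substrate (2 h, room temperature) following 16 h compound treatment at 37 C.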

[9] = qHTS assay for small molecule activators of the p53 signaling pathway (AID 651743; active means well fitted activation curve with a large enough effect in the signal ratio, not every such curve was filed as active; the % refers to the signal ratio; further: % of control where 0% means no effect); settings: HCT-116 p53RE-bla, beta-lactamase FRET ratio, 16 h; stronger effect = higher value
Method in brief: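 Here HCT-116 cells with an integrated p53-responsive beta-lactamase gene were incubated with compounds (16 hours, 37 C) after a 5-hour plating period; beta-lactamase activity was detected as fluorescence intensity via B/G FRET substrate.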

[10] = qHTS assay for small molecule activators of the nuclear factor-kappa B (NF-kB) signaling pathway (AID 651749; active means well fitted activation curve with a large enough effect in the signal ratio; the % refers to the signal ratio; further: % of control where 0% means no effect); settings: NF-kB-bla ME-180 cells, beta-lactamase FRET ratio, 16 h; stronger effect = higher value
Method in brief: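 Beta-lactamase reporter expression, controlled by NF-kB response elements in ME-180 cells, was quantified fluorometrically via FRET disruption; cells at 2,000/well had been incubated with 23 nL test compound for 16 hr.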

[11] = qHTS assay for environmental chemicals that activate the Aryl hydrocarbon Receptor (AhR) signaling pathway (AID 651777); settings: 1A2-DRE human hepatoma cells, luciferase, 24 h; stronger effect = higher value; further: % of control where 0% means no effect; nearly all actives have a fitted effect of over 15% in size
Method in brief: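 Concentration–response screening used 1,200 1A2-DRE cells per well, 24 hr compound exposure (37 C, 5% CO2), and One-Glo luminescence as the AhR-driven CYP1A2 reporter signal.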

[12] = biological target: Peroxisome proliferator-activated receptor alpha (Homo sapiens) (UniProt Q07869); assay: qHTS assay for small molecule agonists of the peroxisome proliferator-activated receptor alpha (PPARalpha) signaling pathway (AID 651778); settings: PathHunter PPARalpha complementation, chemiluminescence, 6 h; stronger effect = higher value; further: % of control where 0% means no effect
Sequence of Peroxisome proliferator-activated receptor alpha (Homo sapiens) (Q07869 whole entry, looked up): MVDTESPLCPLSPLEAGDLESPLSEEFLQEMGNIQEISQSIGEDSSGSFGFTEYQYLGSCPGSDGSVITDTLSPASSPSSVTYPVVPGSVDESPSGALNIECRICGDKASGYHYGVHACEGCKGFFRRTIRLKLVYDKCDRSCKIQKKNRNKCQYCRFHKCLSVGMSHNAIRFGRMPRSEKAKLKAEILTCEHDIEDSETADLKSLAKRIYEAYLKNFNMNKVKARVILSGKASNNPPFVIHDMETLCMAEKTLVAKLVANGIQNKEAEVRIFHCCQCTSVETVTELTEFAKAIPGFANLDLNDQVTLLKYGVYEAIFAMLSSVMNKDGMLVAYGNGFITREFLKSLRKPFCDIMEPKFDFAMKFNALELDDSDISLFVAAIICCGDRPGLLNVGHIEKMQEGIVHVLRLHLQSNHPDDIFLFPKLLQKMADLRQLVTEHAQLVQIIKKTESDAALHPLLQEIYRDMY
Method in brief: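 Cells plated at 2,000/well and held overnight at 37 C, 5% CO2, then compound added by pin tool for 6 hr; after PathHunter detection reagent and 60 min at room temperature, chemiluminescence from enzyme complementation was read.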

[13] = qHTS for Inhibitors of Ubiquitin-specific Protease USP2a Using CHOP2 as the Reporter: K633 Counterscreen (AID 652168); further: % of control where 0% means no effect
Method in brief: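 Detection-system control: fluorescence of K48-linked DiUb-4IQF substrate (100 nM as added) tracked over time, Ex 525/Em 598, with pinned compounds and no enzyme, in pH 8 Tris buffer containing beta-mercaptoethanol and 0.05% Chaps.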

[14] = qHTS for Inhibitors of Ubiquitin-specific Protease USP2a Using CHOP2 as the Reporter: Cytotox Assay (AID 652170); settings: HCT116 viability, CellTiter-Glo luminescence, 72 h; further: potency means the concentration at half of the fitted maximal effect; nearly all actives have a fitted effect of over 70% in size
Method in brief: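 Cytotoxicity read as ATP luminescence (CellTiter-Glo) after 72 hr compound treatment at 37 deg C. Cells: HCT116, 600/well in DMEM plus 10% FBS. Normalization between DMSO-treated cells and cell-free wells.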

[15] = biological target: Ubiquitin carboxyl-terminal hydrolase 2 (Homo sapiens) (UniProt O75604); assay: qHTS for Inhibitors of Ubiquitin-specific Protease USP2a Using CHOP2 as the Reporter: K484 Substrate (AID 652173); settings: USP2 cleavage of DiUb K48 IQF substrate, fluorescence;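 further: cleavage of internally quenched K48 di-ubiquitin substrate measured as rising fluorescence over time; potency means the concentration at half of the fitted maximal effect; nearly all actives have a fitted effect of over 70% in size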
Sequence of Ubiquitin carboxyl-terminal hydrolase 2 (Homo sapiens) (O75604 whole entry, looked up): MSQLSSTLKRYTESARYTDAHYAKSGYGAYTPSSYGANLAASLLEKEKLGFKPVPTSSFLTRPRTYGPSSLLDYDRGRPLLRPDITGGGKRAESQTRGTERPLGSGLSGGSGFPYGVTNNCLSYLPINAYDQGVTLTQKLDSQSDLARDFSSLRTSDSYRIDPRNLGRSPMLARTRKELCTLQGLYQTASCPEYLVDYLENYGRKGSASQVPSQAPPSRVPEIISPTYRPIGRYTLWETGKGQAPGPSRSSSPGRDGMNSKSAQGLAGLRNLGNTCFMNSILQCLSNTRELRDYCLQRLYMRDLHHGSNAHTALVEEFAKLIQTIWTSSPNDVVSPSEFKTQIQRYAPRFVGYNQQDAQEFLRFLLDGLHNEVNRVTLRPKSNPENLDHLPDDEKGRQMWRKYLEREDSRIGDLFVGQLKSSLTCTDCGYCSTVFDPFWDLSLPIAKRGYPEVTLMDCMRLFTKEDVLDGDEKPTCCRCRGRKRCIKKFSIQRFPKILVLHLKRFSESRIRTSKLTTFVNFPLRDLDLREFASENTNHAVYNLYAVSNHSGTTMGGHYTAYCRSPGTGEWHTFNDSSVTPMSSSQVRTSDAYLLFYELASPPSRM
Method in brief: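 Kinetic fluorescence (Ex 525/Em 598) tracked cleavage of an internally quenched K48 di-ubiquitin substrate, added as a 100 nM solution. The enzyme was added as a 5 nM USP2 solution before compound pinning, with no-enzyme controls. Buffer: Tris pH 8, beta-mercaptoethanol, CHAPS.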

c1cc(-c2cnn3cc(-c4ccc(OCCN5CCCCC5)cc4)cnc23)ccn1
outcome [1]: inactive
viability (% of control) [2]: 2.17%
viability, percent of control [3]: 8.17%
outcome [4]: inactive

CN(C)CCCN=c1c2ccccc2n(C)c2[nH]c(=O)n(C)c(=O)c12
outcome [1]: inactive
viability (% of control) [2]: 1.93%
viability, percent of control [3]: 32.9%
Potency [5]: 26.4 µM (active)
Potency [6]: inactive
outcome [4]: inactive

C=CC(=O)N1CCC[C@@H](n2nc(-c3ccc(Oc4ccccc4)cc3)c3c(N)ncnc32)C1
outcome [4]: inactive

Cc1cn2c(-c3cn[nH]c3)cnc2c(Nc2ccc(C(=O)N3CCNCC3)cc2F)n1
outcome [1]: inactive
viability, percent of control [3]: 85.6%
Potency [6]: 21.8 µM (active)
outcome [4]: inactive

CCC(=C(c1ccccc1)c1ccc(OCCN(C)C)cc1)c1ccccc1
Potency [7]: 21.1 µM (active)
viability (% of control) [2]: -0.936%
viability, percent of control [3]: -1.5%
Potency [5]: 33.2 µM (active)
Potency [6]: inactive
outcome [4]: inactive

Cc1cc(Nc2cc(N3CCN(C)CC3)nc(C=Cc3ccccc3)n2)n[nH]1
viability, percent of control [3]: 3.87%
Potency [5]: inactive
Potency [6]: 0.0307 µM (active)
outcome [4]: inactive

O=C(O)CCCc1c[nH]c2ccccc12
Potency [8]: 61.1 µM (active)
activation [9]: -6.63% (inactive)
activation [10]: -1.42% (inactive)
activation [11]: 1.2% (inactive)
max response [12]: -0.171% (inactive)

Cc1ccc(S(=O)(=O)Nc2cc(Cl)ccc2C(=O)Nc2nc(-c3ccccc3)cs2)cc1
outcome [13]: inactive
Potency [14]: 5.26 µM (active)
Potency [15]: 1.22 µM (active)
outcome [4]: inactive

CC(=O)OCC(=O)[C@@]1(O)[C@H](C)C[C@H]2[C@@H]3C=C(C)C4=Cc5c(cnn5-c5ccccc5)C[C@]4(C)[C@@H]3[C@@H](O)C[C@@]21C
outcome [1]: inactive
viability (% of control) [2]: 3.02%
viability, percent of control [3]: 2.93%
Potency [5]: inactive
Potency [6]: inactive
outcome [4]: inactive

CC[C@H](CO)Nc1nc(NCc2ccccc2)c2ncn(C(C)C)c2n1
viability (% of control) [2]: 7.77%
viability, percent of control [3]: 55%
outcome [4]: inactive

C=C1C(=CC=C2CCC[C@]3(C)[C@@H]([C@H](C)C=C[C@H](C)C(C)C)CC[C@@H]23)C[C@@H](O)C[C@@H]1O
Potency [7]: 21.1 µM (active)

Cc1cnc(Nc2ccc(F)cc2Cl)nc1-c1c[nH]c(C(=O)N[C@H](CO)c2cccc(Cl)c2)c1
outcome [1]: inactive
viability (% of control) [2]: -0.93%
viability, percent of control [3]: 0.107%
Potency [6]: inactive
outcome [4]: inactive

CNc1nccc(-c2cccnc2Oc2cc(C(=O)Nc3cccc(C(F)(F)F)c3)ccc2C)n1
Potency [7]: 13.3 µM (active)
viability (% of control) [2]: 6.17%
viability, percent of control [3]: 25.3%
Potency [5]: inactive
outcome [4]: inactive

Fc1cc(-c2cccc3ncc(-c4cnn(C5CCNCC5)c4)nc23)cc(F)c1CN1CCOCC1
outcome [1]: inactive
viability (% of control) [2]: 1.53%
viability, percent of control [3]: 2.06%
Potency [6]: 0.308 µM (active)
outcome [4]: inactive
